# Measured values from PubChem BioAssay (NCATS).
# Results filed as inconclusive are left out. Entries that show only a call come without a potency. Active and inactive are the calls of the source. Calls follow the shape of the dose curve; as a rule, active = well fitted curve in the direction sought with a large enough effect; inconclusive = small, poorly fitted or top-dose-only effect, or another doubt; inactive = no such curve, though single readings can be large; an effect the other way counts as inactive or inconclusive.
# Experiments:
# [1] = Primary qHTS for inhibitors of nuclear receptor binding SET domain protein 2 (NSD2) in an isogenic RCH-ACV NSD2 p.E1099K mutant (9B) (AID 1645876)
# [2] = Primary qHTS for inhibitors of nuclear receptor binding SET domain protein 2 (NSD2) in an RCH-ACV wild type WT cells (2C) (AID 1645877)
# Also: nearly all actives have a fitted effect of over 70% in size.
# Potency is read from the fitted curve at half-maximal effect.
SMILES,Potency [1],Potency [2]
C=C(CO)C(=O)O[C@H]1C/C(C)=C/CC/C(CO)=C/[C@H]2OC(=O)C(=C)[C@H]12,inactive,–
C=CC(C)(C)c1[nH]c2cccc3c2c1C[C@@H]1[C@@H]3[C@@H](OC(C)=O)[C@H](C)CN1C,inactive,inactive
CC12CCC3C(CCC4(O)CC(O)CCC34C=O)C1(O)CCC2C1=CC(=O)OC1 (stereo not drawn),0.258 µM (active),0.515 µM (active)
COc1ccc2c(c1)/C(=C/c1cnc[nH]1)C(=O)N2,13 µM (active),18.4 µM (active)
COC(=O)C12C(=O)C(C)(O)C(=O)C1(C)C(C)=CC1C34CCC(OC3=O)C(C)(CO)C4CCC12C (stereo not drawn),inactive,inactive
CC(=O)OC12C(O)C(C)C3(O)C4C=C(C)C(=O)C4CC(CO)=CC3C1C2(C)C (stereo not drawn),inactive,inactive
COC(=O)C1(C)CCC(=O)C2(C)c3c(O)cc(C(C)C)cc3C(O)C(OC(C)=O)C12 (stereo not drawn),inactive,inactive
O=C(N1CCOCC1)N1CCN(c2ccc(Cl)cc2)CC1,inactive,inactive
CCC1NC(=O)C2C(Cl)C(Cl)CN2C(=O)C(C(C)O)NC(=O)CC(c2ccccc2)NC(=O)C(CO)NC1=O (stereo not drawn),inactive,inactive
CC(=O)OC1CC(O)C(C)(C)C2CC(OC(C)=O)C3(C)C(CCC4(C)C(c5ccoc5)C(=O)C5OC543)C12C (stereo not drawn),inactive,inactive
CC1=C2C(=O)C3[C@@H](CC=C4C[C@@H](O)CC[C@@]43C)[C@@H]2CC[C@]12O[C@@H]1C[C@H](C)CN[C@H]1[C@H]2C (stereo partly drawn),inactive,inactive
CCC(C)(C#N)O[C@@H]1O[C@H](CO)[C@@H](O)[C@H](O)[C@H]1O (stereo partly drawn),inactive,inactive
